Assay results published in PubChem BioAssay (Tox21).
Records with an inconclusive call do not appear. The source made the active and inactive calls. Unless noted, calls follow the shape of the dose curve; as a rule, active = well fitted curve in the direction sought with a large enough effect in the repeat runs; inconclusive = weak or mixed curves; inactive = no such curve, though single readings can be large; an effect the other way counts as inactive or inconclusive.

How the values were obtained:
[1] = qHTS assay to identify small molecule HDAC inhibitors (AID 1259364);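 also: wild-type HCT-116 cells with endogenous class I/II HDAC activity; top concentration of the series differs between compounds; nearly all actives have a fitted effect of over 45% in size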
In short: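 After a 2 hr compound incubation (37C, 5% CO2), HCT-116 cells seeded at 1,500/well the day before received HDAC-Glo reagent; signal read as luminescence after 30 min at room temperature.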

[2] = qHTS assay to identify small molecule HDAC inhibitors - cell viability counter screen (AID 1259365); also: series mostly up to about 92 µM; nearly all actives have a fitted effect of over 50% in size
In short: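 HCT-116 wild-type, overnight attachment; 2hr drug exposure, 37C; CellTiter-Glo luminescent ATP readout after 30min RT.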

[3] = qHTS assay to identify small molecule antagonists of the sonic hedgehog signaling (Shh) pathway - cell viability counter screen (AID 1259367); also: nearly all actives have a fitted effect of over 55% in size
In short: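 Fluorescence read-out (CellTiter-Fluor, 1 hr at 37C) taken after 23 hr compound treatment of 3T3 Gli1-Luc cells stimulated with conditioned medium. Cells were seeded at 2,000 per well and pre-incubated 4 hr.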

[4] = qHTS assay to identify small molecule antagonists of the sonic hedgehog signaling (Shh) pathway (AID 1259369; calls by dose curve; also: nearly all actives have a fitted effect of over 45% in size)
In short: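 Gli1 transcriptional reporter (firefly Luc) in NIH/3T3 background, conditioned-medium activated. 24hr exposure, luminescence endpoint.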

[5] = biological target: Estrogen receptor beta (Homo sapiens) (UniProt Q92731); assay: qHTS assay to identify small molecule agonists of the estrogen receptor beta (ER-beta) signaling pathway (AID 1259377; active = well fitted activation curve with a large enough effect in the signal ratio in the repeat runs, not every such curve was filed as active; the % refers to the signal ratio)
In short: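 qHTS in ER-beta-UAS-bla HEK293T cells: 6 hr settling, then 16 hr compound at 37C, then LiveBLAzer substrate 2 h at RT before fluorescence reading.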

[6] = biological target: Estrogen receptor beta (Homo sapiens) (UniProt Q92731); assay: qHTS assay to identify small molecule antagonists of the estrogen receptor beta (ER-beta) signaling pathway (AID 1259378; active = well fitted inhibition curve with a large enough effect in the signal ratio in the repeat runs, not every such curve was filed as active; the % refers to the signal ratio)
In short: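 ER-beta-UAS-bla HEK293T cells in 2% charcoal-stripped FBS medium treated with compound plus 1nM final 17-beta-estradiol for 16 hr at 37C. Beta-lactamase reporter read by FRET substrate fluorescence after 2 hours at room temperature.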

[7] = qHTS assay to identify small molecule agonists of the androgen receptor (AR) signaling pathway in the presence of an antagonist - cell viability counter screen (AID 1259379);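 also: MDA-kb2 human breast cancer cells carrying an MMTV luciferase reporter; series mostly up to about 92 µM; nearly all actives have a fitted effect of over 25% in size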
In short: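 Counter screen for cell viability run in parallel with the AR agonist-mode luciferase assay. MDA-kb2 cells were co-treated with nilutamide (3.0uM final) and compounds, then incubated 16 hr at 37C, and CellTiter-Fluor fluorescence was measured.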

[8] = biological target: Androgen receptor (Homo sapiens) (UniProt P10275); assay: qHTS assay to identify small molecule agonists of the androgen receptor (AR) signaling pathway in the presence of an antagonist (AID 1259381; calls by dose curve; also: nearly all actives have a fitted effect of over 15% in size)
In short: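 AR antagonist background: nilutamide 3.0uM final. Cell line: MDA-kb2, MMTV-driven luciferase, responsive to both AR and GR. Exposure 16hr, 37C, no CO2; ONE-Glo luminescence.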

[9] = qHTS assay to identify small molecule antagonists of the estrogen receptor beta (ER-beta) signaling pathway - cell viability counter screen (AID 1259382); also: series mostly up to about 92 µM; nearly all actives have a fitted effect of over 55% in size
In short: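 HEK293T ER-beta-UAS-bla, 2% charcoal-stripped FBS; compounds + 1nM E2 16 hr 37C; CellTiter-Glo luminescence, 30 min RT.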

[10] = biological target: Estrogen receptor (Homo sapiens) (UniProt P03372); assay: qHTS assay to identify small molecule agonists of the estrogen receptor alpha (ER-alpha) signaling pathway in the presence of an antagonist (AID 1259383; calls by dose curve; also: top concentration of the series differs between compounds; nearly all actives have a fitted effect of over 15% in size)
In short: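 ER-alpha agonism measured under antagonist challenge: 10.0nM ICI-182,780 (final) plus compound, 15 concentrations, 22hr, VM7Luc4E2 ERE-luciferase cells. Read by luminescence.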

[11] = qHTS assay to identify small molecule agonists or antagonists of the thyroid stimulating hormone receptor (TSHR) signaling pathway - wild type cell line counter screen (AID 1259384; calls by dose curve)
In short: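 Wild-type Hek293 cells, 800/well, 18 h at 37C, then compound with Ro20-1724 for 30 min RT. cAMP by HTRF (cAMP-d2/anti-cAMP cryptate), 1 h RT, fluorescence read. 15 concentrations, triplicates.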

[12] = biological target: Thyrotropin receptor (Homo sapiens) (UniProt P16473); assay: qHTS assay to identify small molecule antagonists of the thyroid stimulating hormone receptor (TSHR) signaling pathway (AID 1259385; calls by dose curve; also: nearly all actives have a fitted effect of over 20% in size)
In short: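 TSHR-HEK293 cells (800/well) plated 18 h, then compounds with Ro20-1724 and TSH at 1.5 ng/mL final, 30 min at room temperature. cAMP quantified by HTRF (cAMP-d2/anti-cAMP-cryptate, 1 h); 15 concentrations in triplicate.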

[13] = qHTS assay to identify small molecule agonists of the estrogen receptor alpha (ER-alpha) signaling pathway in the presence of an antagonist - cell viability counter screen (AID 1259386);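 also: series mostly up to about 92 µM; cells exposed to compounds for 22 h at 37 °C before the viability read; nearly all actives have a fitted effect of over 30% in size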
In short: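 Steps: 5-day stripped-FBS culture; seed and incubate 24hr; add ICI-182,780 (10.0nM final); pin 15-point compound titration; incubate 22hr at 37C; add CellTiter-Fluor at 21hr; read fluorescence.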

[14] = biological target: Progesterone receptor (Homo sapiens) (UniProt P06401); assay: qHTS assay to identify small molecule agonists of the progesterone receptor (PR) signaling pathway (AID 1346784; calls by dose curve; also: nearly all actives have a fitted effect of over 30% in size)
In short: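 Fluorescence from LiveBLAzer B/G FRET substrate cleavage (2 hr, RT) reported PR activation in PR-UAS-bla HEK 293T cells treated 16 hr at 37C/5% CO2 with compounds; medium contained 2% charcoal-stripped FBS.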

[15] = biological target: Progesterone receptor (Homo sapiens) (UniProt P06401); assay: qHTS assay to identify small molecule antagonists of the progesterone receptor (PR) signaling pathway (AID 1346795; active = well fitted inhibition curve with a large enough effect in the signal ratio in the repeat runs, not every such curve was filed as active; the % refers to the signal ratio)
In short: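 Fluorescence intensity measured 2 hr after adding beta-lactamase FRET substrate to PR-UAS-bla HEK293T cells that had been co-treated 16 hr with compound and 1 nM R5020 (final concentration) in 2% charcoal-stripped FBS.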

[16] = qHTS assay to identify small molecule antagonists of the progesterone receptor (PR) signaling pathway - cell viability counter screen (AID 1346798); also: series mostly up to about 92 µM; nearly all actives have a fitted effect of over 50% in size
In short: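 CellTiter-Glo luminescence; PR-UAS-bla HEK293T, 3,000 cells/well; compound + R5020, 16 hr, 37C/5% CO2; 30 min RT before read.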

[17] = qHTS assay to identify small molecule agonists of the sonic hedgehog signaling (Shh) pathway (AID 1259368; calls by dose curve;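 also: NIH/3T3-derived 3T3Gli1-Luc cells carrying a stable Gli1-driven firefly luciferase reporter; series mostly up to about 92 µM; nearly all actives have a fitted effect of over 15% in size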)
In short: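 Stable NIH/3T3 Gli1-Luc reporter clone; 24 hr cpd exposure after a 4 hr settling period; luminescence endpoint.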

[18] = qHTS assay to identify small molecule agonists of the estrogen receptor beta (ER-beta) signaling pathway - cell viability counter screen (AID 1259380); also: nearly all actives have a fitted effect of over 30% in size
In short: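 In this qHTS counter screen, HEK293T cells carrying an ER-beta/UAS beta-lactamase reporter, grown in 2% charcoal-stripped FBS, received compound for 16 hr; ATP-based CellTiter-Glo luminescence was then read after 30 min at room temperature.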

[19] = qHTS assay to identify small molecule agonists of the progesterone receptor (PR) signaling pathway - cell viability counter screen (AID 1346799; calls by dose curve; also: nearly all actives have a fitted effect of over 45% in size)
In short: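 In parallel with the beta-lactamase readout, cytotoxicity toward PR-UAS-bla HEK293T cells was measured by CellTiter-Glo luminescence following 16 hr compound incubation in 2% charcoal-stripped FBS medium.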
% is scaled to controls: 0 for no effect and ±100 for the full control effect.

Sequence of Estrogen receptor beta (Homo sapiens) (Q92731 whole entry, looked up): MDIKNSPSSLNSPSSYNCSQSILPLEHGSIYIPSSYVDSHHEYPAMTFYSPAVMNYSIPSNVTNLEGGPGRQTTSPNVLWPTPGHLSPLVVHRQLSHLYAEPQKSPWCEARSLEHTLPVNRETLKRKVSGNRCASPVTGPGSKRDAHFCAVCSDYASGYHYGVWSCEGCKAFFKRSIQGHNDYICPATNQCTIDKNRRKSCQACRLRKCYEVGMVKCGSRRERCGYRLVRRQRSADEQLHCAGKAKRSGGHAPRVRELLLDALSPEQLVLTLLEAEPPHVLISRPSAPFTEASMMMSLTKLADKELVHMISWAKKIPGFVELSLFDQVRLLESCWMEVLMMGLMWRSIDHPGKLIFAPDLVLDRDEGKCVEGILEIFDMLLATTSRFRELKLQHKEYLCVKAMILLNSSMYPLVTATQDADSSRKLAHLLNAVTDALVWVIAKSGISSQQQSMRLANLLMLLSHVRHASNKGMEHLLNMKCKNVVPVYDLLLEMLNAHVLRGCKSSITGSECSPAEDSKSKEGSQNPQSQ
Sequence of Estrogen receptor (Homo sapiens) (P03372 whole entry, looked up): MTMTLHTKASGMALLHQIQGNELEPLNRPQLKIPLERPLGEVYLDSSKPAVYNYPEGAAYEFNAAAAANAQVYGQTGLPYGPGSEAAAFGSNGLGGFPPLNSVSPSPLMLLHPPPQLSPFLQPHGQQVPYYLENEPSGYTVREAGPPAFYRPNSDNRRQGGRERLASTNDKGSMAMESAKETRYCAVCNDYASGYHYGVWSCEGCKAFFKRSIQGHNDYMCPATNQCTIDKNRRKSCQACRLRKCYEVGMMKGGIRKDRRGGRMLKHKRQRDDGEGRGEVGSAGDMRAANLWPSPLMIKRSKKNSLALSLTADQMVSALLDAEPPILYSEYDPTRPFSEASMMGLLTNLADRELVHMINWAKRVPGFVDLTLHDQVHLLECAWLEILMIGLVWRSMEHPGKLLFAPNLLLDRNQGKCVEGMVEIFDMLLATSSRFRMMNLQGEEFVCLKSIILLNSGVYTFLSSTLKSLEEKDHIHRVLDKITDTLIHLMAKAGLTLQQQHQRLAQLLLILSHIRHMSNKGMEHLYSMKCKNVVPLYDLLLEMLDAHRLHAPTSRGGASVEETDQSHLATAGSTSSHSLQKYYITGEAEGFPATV
Sequence of Thyrotropin receptor (Homo sapiens) (P16473 whole entry, looked up): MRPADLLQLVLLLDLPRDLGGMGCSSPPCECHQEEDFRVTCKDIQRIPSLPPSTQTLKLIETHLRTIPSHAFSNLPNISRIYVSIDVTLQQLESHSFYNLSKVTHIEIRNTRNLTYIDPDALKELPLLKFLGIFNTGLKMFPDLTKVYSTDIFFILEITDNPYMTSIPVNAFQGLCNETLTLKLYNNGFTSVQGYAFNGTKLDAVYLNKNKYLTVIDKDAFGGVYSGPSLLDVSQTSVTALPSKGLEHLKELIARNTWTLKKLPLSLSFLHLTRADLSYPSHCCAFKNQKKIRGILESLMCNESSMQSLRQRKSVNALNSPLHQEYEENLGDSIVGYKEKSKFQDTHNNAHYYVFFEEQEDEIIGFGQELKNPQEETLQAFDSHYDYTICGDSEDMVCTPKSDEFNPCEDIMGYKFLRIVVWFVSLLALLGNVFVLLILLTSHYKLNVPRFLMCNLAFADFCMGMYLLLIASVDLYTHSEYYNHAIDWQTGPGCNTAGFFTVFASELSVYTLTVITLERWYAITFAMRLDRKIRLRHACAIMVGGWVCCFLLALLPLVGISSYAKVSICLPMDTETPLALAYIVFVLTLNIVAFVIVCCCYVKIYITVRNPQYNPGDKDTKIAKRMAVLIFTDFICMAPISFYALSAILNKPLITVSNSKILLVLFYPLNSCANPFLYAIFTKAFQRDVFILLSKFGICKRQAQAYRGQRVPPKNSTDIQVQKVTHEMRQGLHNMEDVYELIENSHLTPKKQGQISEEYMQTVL
Sequence of Progesterone receptor (Homo sapiens) (P06401 whole entry, looked up): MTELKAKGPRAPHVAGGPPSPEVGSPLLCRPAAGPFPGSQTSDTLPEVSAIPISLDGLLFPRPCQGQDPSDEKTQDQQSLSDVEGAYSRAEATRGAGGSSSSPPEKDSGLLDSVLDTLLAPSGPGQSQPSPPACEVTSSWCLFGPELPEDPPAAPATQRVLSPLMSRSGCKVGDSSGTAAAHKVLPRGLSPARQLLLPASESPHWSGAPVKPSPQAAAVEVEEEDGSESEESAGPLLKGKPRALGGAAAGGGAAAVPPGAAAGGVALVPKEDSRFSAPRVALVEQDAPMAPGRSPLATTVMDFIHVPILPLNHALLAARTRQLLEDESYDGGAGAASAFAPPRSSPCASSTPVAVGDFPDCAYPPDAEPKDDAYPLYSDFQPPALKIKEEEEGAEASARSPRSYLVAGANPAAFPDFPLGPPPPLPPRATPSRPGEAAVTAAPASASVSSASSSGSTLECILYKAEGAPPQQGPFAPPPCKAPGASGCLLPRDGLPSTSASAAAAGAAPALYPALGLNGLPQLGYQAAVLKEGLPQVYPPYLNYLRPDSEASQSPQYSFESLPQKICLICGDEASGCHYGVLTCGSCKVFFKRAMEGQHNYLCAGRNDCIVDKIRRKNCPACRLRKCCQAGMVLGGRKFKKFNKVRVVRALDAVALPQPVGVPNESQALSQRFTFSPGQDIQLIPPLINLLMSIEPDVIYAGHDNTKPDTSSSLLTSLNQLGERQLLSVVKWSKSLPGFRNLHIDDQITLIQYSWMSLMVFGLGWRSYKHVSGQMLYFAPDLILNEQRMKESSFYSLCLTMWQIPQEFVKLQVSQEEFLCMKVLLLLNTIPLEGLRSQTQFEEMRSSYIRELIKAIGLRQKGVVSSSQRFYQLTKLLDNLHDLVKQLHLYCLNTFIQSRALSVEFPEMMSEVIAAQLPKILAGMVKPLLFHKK
Sequence of Androgen receptor (Homo sapiens) (P10275 whole entry, looked up): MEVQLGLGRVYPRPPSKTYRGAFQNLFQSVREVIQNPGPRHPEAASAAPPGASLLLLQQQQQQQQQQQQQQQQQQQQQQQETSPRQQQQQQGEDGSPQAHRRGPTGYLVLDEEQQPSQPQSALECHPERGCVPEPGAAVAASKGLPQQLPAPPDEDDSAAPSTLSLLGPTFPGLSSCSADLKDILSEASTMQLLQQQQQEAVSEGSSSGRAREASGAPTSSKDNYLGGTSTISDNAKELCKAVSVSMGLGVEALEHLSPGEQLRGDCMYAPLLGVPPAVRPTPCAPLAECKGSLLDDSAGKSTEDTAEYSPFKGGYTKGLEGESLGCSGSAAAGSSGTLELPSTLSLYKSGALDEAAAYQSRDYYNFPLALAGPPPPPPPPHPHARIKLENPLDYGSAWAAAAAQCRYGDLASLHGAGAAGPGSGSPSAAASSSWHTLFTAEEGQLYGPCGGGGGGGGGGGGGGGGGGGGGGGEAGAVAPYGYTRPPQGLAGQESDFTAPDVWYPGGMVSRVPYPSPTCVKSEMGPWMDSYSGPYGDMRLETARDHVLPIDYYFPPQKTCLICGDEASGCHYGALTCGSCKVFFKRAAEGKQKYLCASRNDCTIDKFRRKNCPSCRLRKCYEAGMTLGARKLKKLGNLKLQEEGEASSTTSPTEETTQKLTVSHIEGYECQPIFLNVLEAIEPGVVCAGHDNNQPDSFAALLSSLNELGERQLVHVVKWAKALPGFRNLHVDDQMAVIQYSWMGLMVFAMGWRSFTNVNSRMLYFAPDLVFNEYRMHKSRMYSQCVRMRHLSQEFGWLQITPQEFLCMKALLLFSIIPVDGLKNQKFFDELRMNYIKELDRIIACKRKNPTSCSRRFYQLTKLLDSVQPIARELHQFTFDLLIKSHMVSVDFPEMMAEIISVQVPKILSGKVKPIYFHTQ

CCO[Si](CC)(OCC)OCC
inactive: Potency [1] | outcome [2] | outcome [3] | Potency [4] | Potency [5] | Potency [6] | outcome [7] | outcome [8] | outcome [9] | Potency [10] | outcome [11] | outcome [12] | outcome [13] | Potency [14] | Potency [15] | outcome [16]

C=C(C)[C@@H]1CC=C(C)CC1
inactive: Potency [1] | outcome [2] | outcome [3] | outcome [17] | Potency [4] | outcome [7] | outcome [18] | outcome [9] | Potency [10] | outcome [13] | Potency [14] | Potency [15] | outcome [16] | outcome [19]

O=C1c2ccccc2C(=O)c2cc(Cl)ccc21
inactive: activity change, negative = inhibition [1] -13.5% [at 8.39 µM] | activity change, negative = cytotoxicity [2] 6.08% [at 8.39 µM] | activity change [17] 1.3% [at 8.39 µM] | activity change, negative = inhibition [4] 20.2% [at 8.39 µM] | activation [5] 7.82% [at 8.39 µM] | activity, negative = inhibition [6] 3.18% [at 8.39 µM] | activity change, negative = cytotoxicity [7] 0.449% [at 8.39 µM] | activity change, negative = cytotoxicity [18] 1.14% [at 8.39 µM] | activity change, negative = cytotoxicity [9] 1.86% [at 8.39 µM] | activation [10] 1.09% [at 8.39 µM] | cAMP activity change [11] 2.64% [at 8.39 µM] | activation [14] 2.34% [at 8.39 µM] | activity change, negative = inhibition [15] 1.29% [at 8.39 µM] | activity change, negative = cytotoxicity [19] 13.3% [at 8.39 µM]

CCCC(=O)OC/C=C(\C)CCC=C(C)C
inactive: Potency [1] | outcome [2] | outcome [3] | outcome [17] | Potency [4] | Potency [6] | outcome [7] | outcome [18] | outcome [9] | Potency [10] | outcome [11] | outcome [13] | Potency [14] | Potency [15] | outcome [16]

CCCCCCCCCOC(=O)CCCCC(=O)OCCCCCCC
inactive: Potency [1] | outcome [2] | outcome [3] | outcome [17] | Potency [4] | outcome [7] | outcome [9] | outcome [11] | outcome [12] | outcome [13] | Potency [14] | Potency [15] | outcome [16]

C=C(C)C1CC=C(C)C(=O)C1 (stereo not given)
inactive: Potency [1] | outcome [2] | outcome [3] | outcome [17] | Potency [4] | Potency [5] | Potency [6] | outcome [7] | outcome [18] | outcome [9] | outcome [13] | Potency [14] | outcome [16]

O=C(Cl)c1ccccc1[N+](=O)[O-]
inactive: Potency [1] | outcome [2] | outcome [3] | outcome [17] | Potency [4] | Potency [5] | Potency [6] | outcome [7] | outcome [18] | outcome [8] | outcome [9] | outcome [11] | outcome [12] | outcome [13] | Potency [14] | Potency [15] | outcome [19]

CO[Si](CCCn1c(=O)n(CCC[Si](OC)(OC)OC)c(=O)n(CCC[Si](OC)(OC)OC)c1=O)(OC)OC
inactive: Potency [1] | outcome [2] | outcome [3] | outcome [17] | Potency [4] | outcome [7] | outcome [18] | outcome [9] | outcome [11] | outcome [12] | outcome [13] | Potency [15] | outcome [19]
